Measurements reported in PubChem BioAssay (NCATS).
Inconclusive results are not listed. Values without a mark were called inactive. The source made the active and inactive calls. Calls come from the whole dose curve; as a rule, active = well fitted inhibition curve with a large enough effect; inconclusive = small, poorly fitted or top-dose-only effect; inactive = no such curve, though single readings can be large or run the other way.
Potency is the fitted concentration of half-maximal effect.

Test: qHTS Screen of the MIPE 4.0 Collection Against Ewings Sarcoma (EW8) (AID 1259255); note: nearly all actives have a fitted effect of over 35% in size;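 for viability: 100% = DMSO-treated cells and 0% = medium-only wells without cells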
Conditions: EW8 Ewing sarcoma viability, CellTiter-Glo, 48 h; series mostly up to 45.8 µM; viability: at the top concentration
Outline: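 Here, cells in 5% FBS RPMI were exposed for two days (48 h) to compound dilutions added four hours after plating. ATP-based CellTiter-Glo luminescence measured viability, normalized to vehicle and no-cell blanks.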
For `CC(C(=O)O)c1ccc(-c2ccccc2)c(F)c1` (centres undefined), the “viability” value was 102%. For `NC1=N[C@@]2(c3cc(NC(=O)c4ccc(F)cn4)ccc3F)COC[C@@H]2CS1`, the “viability” value was 104%. With `CC[C@H]1OC(=O)[C@H](C)C(=O)[C@H](C)[C@@H](O[C@H]2O[C@H](C)C[C@H](N(C)C)[C@@H]2O)[C@](C)(OC)C[C@@H](C)C(=O)[C@H](C)[C@H]2N(CCCCn3cnc(-c4cccnc4)c3)C(=O)O[C@]12C` the Potency was 20.9 µM (active). For `Cc1c(NC(=O)c2ccc(C(C)(C)C)cc2)cccc1-c1cn(C)c(=O)c(Nc2ccc(C(=O)N3CCOCC3)cc2)n1`, the Potency was 20.9 µM (active). With `COC(=O)N[C@H](C(=O)N1CCC[C@@H]1c1ncc(-c2ccc(-c3ccc(-c4cnc([C@@H]5CCCN5C(=O)[C@@H](NC(=O)OC)C(C)C)[nH]4)cc3)cc2)[nH]1)C(C)C` the Potency was 26.4 µM (active). In the case of `CO[C@@H](C(=O)N1Cc2[nH]nc(NC(=O)c3ccc(N4CCN(C)CC4)cc3)c2C1)c1ccccc1`, the Potency is reported as 0.0935 µM (active). For `Nc1ncnc2ccccc12`, the “viability” value was 116%. For `CCC(=O)O[C@]1(C(=O)CO)CC[C@H]2[C@@H]3CCC4=CC(=O)CC[C@]4(C)[C@@H]3CC[C@@]21C`, the “viability” value was 103%. For `CC(=O)Oc1cc2c(s1)CCN(C(C(=O)C1CC1)c1ccccc1F)C2` (centres undefined), the Potency was 3.72 µM (active). With `CC(C)(C)c1cc(C(=O)O)c(NC(=O)Nc2ccc3[nH]ncc3c2)s1` the “viability” value was 104%. In the case of `O=C(OCC#CCSc1nnc(-c2cccc3ccccc23)o1)c1cc2ccccc2s1`, the “viability” value is reported as 102%. In the case of `O=C(Nc1c(Cl)cncc1Cl)c1ccc(OC(F)F)c(OCC2CC2)c1`, the “viability” value is reported as 102%. For `Cc1cnc(C(=O)O)c[n+]1[O-]`, the “viability” value was 108%. In the case of `COC(=O)C1=CO[C@@H](O)[C@@H]2C(CO)=CC[C@@H]12`, the “viability” value is reported as 89.1%. For `CC1(C)S[C@H]2[C@H](NC(=O)[C@@H](N)c3ccc(O)cc3)C(=O)N2[C@@H]1C(=O)O`, the “viability” value was 104%. With `CC(C)C(C)C=CC(C)C1CCC2C3=CC=C4CC(O)CCC4(C)C3CCC21C` (centres undefined) the “viability” value was 101%. In the case of `Cc1ccccc1C(C(=O)NC1CCCCC1)N(C(=O)Cn1ccnc1C)c1cccc(F)c1` (centres undefined), the “viability” value is reported as 95.9%. In the case of `CC1(C)Cc2c(sc(NC(=S)NC(=O)c3ccccc3)c2C(=O)O)CO1`, the “viability” value is reported as 98%. In the case of `O=C(NCc1ccccc1)c1csc(Nc2ccncn2)n1`, the Potency is reported as 20.9 µM (active). With `O=c1ccn([C@@H]2O[C@H](CO)[C@H](O)[C@H]2O)c(=O)[nH]1` the “viability” value was 97.1%. With `c1ccc2c(-c3cnn4cc(-c5ccc(N6CCNCC6)cc5)cnc34)ccnc2c1` the “viability” value was 1.33%. With `O=C(NC1CCOCC1)c1ccc(-c2cc(-c3cn[nH]c3-c3ccccn3)ccn2)cc1` the “viability” value was 98.3%. With `CCCCCCCCCCCC1=C(O)C(=O)C=C(O)C1=O` the “viability” value was 108%. In the case of `CC[C@H]1OC(=O)[C@H](C)[C@@H](O[C@H]2C[C@@](C)(OC)[C@@H](O)[C@H](C)O2)[C@H](C)[C@@H](O[C@@H]2O[C@H](C)C[C@H](N(C)C)[C@@H]2O)[C@](C)(O)C[C@@H](C)CN(C)[C@H](C)[C@@H](O)[C@]1(C)O`, the Potency is reported as 16.6 µM (active). For `COc1ccc2cccc(CCNC(C)=O)c2c1`, the “viability” value was 94.1%. For `C=C1C(=O)OC2C=C(C)CCC=C(C)CCC12` (centres undefined), the Potency was 23.5 µM (active). For `Clc1ccc(-c2nc3sccn3c2C=NOCc2ccc(Cl)c(Cl)c2)cc1`, the “viability” value was 111%. With `COc1cccc([C@@H](C)NCCCc2ccccc2Cl)c1` the “viability” value was 120%. With `CC(=O)OC1C(C)OC(Oc2c(-c3ccc(O)cc3)oc3cc(O)cc(O)c3c2=O)C(O)C1OC(C)=O` (centres undefined) the “viability” value was 104%.
